Experiments:
[1] = molecular target: Sphingosine kinase 1 (Homo sapiens) (UniProt Q9NYA1); details: at 1 µM;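 note: mean SPHK1 inhibition value reported from the GSK PKIS kinase panel screen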
[2] = molecular target: T1, Sphingosine kinase 2 (Homo sapiens) (UniProt Q9NRA0); details: at 0.1 µM
T1 sequence (whole entry): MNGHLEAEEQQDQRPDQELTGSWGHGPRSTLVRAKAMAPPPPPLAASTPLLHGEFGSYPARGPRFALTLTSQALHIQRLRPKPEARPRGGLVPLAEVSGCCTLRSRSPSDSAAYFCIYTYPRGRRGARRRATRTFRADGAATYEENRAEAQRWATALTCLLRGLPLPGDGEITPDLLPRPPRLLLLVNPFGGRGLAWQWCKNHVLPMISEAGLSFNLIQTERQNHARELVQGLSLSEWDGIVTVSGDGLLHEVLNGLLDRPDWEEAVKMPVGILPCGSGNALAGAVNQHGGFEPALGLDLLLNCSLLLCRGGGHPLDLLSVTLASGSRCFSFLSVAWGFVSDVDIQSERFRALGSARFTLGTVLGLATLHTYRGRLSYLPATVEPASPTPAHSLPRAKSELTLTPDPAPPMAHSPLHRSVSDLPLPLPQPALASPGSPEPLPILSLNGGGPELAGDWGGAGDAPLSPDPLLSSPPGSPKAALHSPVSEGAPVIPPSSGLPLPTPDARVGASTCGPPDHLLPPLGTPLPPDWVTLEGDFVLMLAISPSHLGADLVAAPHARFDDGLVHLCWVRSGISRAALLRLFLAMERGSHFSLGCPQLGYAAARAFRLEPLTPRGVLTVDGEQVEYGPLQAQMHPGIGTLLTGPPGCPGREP

[3] = molecular target: T1, Sphingosine kinase 2 (Homo sapiens); details: at 1 µM
[4] = molecular target: Casein kinase II subunit alpha (Homo sapiens) (UniProt P68400); details: at 0.1 µM
Sequence of Casein kinase II subunit alpha (Homo sapiens) (P68400 whole entry, looked up): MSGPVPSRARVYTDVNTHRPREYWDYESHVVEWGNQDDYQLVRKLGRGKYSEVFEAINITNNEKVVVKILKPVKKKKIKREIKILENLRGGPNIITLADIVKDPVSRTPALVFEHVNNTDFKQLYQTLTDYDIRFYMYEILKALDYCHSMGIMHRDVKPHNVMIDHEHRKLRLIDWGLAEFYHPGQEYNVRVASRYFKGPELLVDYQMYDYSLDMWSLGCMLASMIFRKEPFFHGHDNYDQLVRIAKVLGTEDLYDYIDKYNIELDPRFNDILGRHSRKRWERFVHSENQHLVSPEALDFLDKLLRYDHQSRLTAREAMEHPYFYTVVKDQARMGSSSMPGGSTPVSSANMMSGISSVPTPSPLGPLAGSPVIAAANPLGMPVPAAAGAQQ

[5] = molecular target: Casein kinase II subunit alpha (Homo sapiens) (UniProt P68400); details: at 1 µM
[6] = molecular target: T2, Inhibitor of nuclear factor kappa-B kinase subunit alpha (Homo sapiens) (UniProt O15111); details: at 0.1 µM
T2 sequence (whole entry): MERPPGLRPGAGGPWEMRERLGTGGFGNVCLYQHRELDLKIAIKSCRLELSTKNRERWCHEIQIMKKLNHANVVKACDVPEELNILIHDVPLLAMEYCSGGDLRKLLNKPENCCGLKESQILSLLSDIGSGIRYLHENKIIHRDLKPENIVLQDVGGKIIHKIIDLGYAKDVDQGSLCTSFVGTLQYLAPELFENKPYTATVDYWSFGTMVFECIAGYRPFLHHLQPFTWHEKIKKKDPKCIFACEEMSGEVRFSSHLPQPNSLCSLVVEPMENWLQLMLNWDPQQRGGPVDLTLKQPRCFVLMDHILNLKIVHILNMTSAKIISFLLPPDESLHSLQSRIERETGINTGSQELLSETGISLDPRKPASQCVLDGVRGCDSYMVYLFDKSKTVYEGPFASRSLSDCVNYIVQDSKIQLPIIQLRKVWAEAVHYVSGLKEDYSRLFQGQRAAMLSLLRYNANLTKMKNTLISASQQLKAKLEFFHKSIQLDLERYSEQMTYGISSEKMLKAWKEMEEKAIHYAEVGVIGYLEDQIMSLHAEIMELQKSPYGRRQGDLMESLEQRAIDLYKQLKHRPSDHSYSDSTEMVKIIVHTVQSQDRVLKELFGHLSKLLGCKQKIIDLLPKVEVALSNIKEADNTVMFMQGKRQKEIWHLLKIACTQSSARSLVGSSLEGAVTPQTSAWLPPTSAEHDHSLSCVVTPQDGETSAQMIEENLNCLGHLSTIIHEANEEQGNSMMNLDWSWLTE

[7] = molecular target: T2, Inhibitor of nuclear factor kappa-B kinase subunit alpha (Homo sapiens); details: at 1 µM
[8] = molecular target: T3, Inhibitor of nuclear factor kappa-B kinase subunit beta (Homo sapiens) (UniProt O14920); details: at 0.1 µM
T3 sequence (whole entry): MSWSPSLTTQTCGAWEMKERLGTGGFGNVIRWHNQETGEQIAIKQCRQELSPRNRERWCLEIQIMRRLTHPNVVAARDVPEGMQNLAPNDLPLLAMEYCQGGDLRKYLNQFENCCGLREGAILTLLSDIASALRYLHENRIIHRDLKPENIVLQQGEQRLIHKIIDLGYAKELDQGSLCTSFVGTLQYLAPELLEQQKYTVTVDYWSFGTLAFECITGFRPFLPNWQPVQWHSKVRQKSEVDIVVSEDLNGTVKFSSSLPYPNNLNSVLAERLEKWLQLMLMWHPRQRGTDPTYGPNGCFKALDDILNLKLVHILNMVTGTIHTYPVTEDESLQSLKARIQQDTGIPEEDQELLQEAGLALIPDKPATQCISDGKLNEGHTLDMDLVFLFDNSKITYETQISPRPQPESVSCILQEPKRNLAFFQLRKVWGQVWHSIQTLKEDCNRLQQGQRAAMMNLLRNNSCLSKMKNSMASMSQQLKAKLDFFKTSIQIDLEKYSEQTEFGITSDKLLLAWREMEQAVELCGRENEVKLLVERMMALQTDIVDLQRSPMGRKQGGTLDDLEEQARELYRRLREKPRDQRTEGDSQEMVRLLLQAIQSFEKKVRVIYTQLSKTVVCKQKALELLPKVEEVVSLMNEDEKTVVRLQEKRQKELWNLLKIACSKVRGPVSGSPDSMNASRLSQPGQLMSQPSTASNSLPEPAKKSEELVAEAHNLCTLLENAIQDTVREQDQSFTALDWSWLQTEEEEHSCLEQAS

[9] = molecular target: T3, Inhibitor of nuclear factor kappa-B kinase subunit beta (Homo sapiens); details: at 1 µM
[10] = molecular target: T4, Inhibitor of nuclear factor kappa-B kinase subunit epsilon (Homo sapiens) (UniProt Q14164); details: at 0.1 µM
T4 sequence (whole entry): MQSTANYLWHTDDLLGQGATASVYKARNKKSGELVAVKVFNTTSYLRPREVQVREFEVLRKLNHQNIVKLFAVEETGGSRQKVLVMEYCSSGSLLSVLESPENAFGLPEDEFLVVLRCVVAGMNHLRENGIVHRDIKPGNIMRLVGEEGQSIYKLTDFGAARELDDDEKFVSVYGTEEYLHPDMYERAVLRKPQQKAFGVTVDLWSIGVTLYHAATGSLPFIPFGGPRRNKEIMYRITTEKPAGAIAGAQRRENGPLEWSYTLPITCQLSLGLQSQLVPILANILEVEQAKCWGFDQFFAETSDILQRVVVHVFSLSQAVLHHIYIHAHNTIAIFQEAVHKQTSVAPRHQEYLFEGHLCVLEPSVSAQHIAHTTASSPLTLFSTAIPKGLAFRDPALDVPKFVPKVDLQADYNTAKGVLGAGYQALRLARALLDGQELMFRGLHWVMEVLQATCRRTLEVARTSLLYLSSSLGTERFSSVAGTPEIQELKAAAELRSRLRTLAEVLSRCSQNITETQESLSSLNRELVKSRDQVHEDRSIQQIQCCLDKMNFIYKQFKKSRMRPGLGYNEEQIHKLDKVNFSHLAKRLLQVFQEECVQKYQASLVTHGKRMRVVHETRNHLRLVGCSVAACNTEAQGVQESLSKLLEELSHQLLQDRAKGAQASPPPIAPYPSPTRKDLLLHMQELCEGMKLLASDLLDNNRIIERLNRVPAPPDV

[11] = molecular target: T4, Inhibitor of nuclear factor kappa-B kinase subunit epsilon (Homo sapiens); details: at 1 µM
[12] = molecular target: T5, Serine/threonine-protein kinase Nek1 (Homo sapiens) (UniProt Q96PY6); details: at 0.1 µM
T5 sequence (whole entry): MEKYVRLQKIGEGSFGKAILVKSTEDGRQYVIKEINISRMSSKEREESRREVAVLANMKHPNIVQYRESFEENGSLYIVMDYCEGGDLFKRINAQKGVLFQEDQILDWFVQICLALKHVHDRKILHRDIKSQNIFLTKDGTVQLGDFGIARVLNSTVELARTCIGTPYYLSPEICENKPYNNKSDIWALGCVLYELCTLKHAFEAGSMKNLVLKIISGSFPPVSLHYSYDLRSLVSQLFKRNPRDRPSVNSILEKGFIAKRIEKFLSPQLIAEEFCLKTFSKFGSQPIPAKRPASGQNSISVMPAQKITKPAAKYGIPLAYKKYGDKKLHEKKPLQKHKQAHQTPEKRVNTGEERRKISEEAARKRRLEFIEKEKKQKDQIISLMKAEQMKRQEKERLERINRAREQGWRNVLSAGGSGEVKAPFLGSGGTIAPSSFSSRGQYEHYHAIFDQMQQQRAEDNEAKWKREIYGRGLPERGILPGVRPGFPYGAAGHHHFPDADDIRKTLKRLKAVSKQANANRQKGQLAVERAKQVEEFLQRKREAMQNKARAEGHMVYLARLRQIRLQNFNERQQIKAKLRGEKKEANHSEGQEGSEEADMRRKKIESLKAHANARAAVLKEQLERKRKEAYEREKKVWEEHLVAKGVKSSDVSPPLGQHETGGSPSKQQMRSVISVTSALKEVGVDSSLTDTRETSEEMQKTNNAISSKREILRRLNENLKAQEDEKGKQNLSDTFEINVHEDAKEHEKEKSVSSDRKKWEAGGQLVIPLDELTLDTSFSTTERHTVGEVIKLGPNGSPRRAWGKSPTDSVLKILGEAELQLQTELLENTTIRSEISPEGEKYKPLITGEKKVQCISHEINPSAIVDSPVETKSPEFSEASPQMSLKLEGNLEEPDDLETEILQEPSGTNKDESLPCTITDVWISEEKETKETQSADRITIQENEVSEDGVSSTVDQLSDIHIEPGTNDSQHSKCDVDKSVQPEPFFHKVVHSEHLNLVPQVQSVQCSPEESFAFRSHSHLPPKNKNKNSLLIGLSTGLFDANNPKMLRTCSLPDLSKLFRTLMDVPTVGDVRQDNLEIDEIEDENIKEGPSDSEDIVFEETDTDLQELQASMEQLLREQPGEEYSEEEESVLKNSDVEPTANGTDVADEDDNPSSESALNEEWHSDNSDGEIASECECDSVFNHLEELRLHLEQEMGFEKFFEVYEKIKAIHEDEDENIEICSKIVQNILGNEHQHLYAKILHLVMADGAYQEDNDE

[13] = molecular target: T5, Serine/threonine-protein kinase Nek1 (Homo sapiens); details: at 1 µM
[14] = molecular target: T6, Serine/threonine-protein kinase Nek2 (Homo sapiens) (UniProt P51955); details: at 0.1 µM
T6 sequence (whole entry): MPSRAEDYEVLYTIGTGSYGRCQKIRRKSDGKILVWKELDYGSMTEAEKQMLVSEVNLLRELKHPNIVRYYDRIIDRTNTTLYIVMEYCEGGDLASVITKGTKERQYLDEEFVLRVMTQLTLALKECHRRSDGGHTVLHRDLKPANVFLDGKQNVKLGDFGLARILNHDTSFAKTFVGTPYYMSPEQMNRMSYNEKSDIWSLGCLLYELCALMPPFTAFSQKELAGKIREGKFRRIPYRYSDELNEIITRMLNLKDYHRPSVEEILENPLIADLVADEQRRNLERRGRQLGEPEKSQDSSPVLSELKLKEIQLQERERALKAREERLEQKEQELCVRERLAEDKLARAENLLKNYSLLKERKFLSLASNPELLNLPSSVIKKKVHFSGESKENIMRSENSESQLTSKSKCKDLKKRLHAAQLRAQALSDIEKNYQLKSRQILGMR

[15] = molecular target: T6, Serine/threonine-protein kinase Nek2 (Homo sapiens); details: at 1 µM
[16] = molecular target: Serine/threonine-protein kinase Nek6 (Homo sapiens) (UniProt Q9HC98); details: at 0.1 µM
Sequence of Serine/threonine-protein kinase Nek6 (Homo sapiens) (Q9HC98 whole entry): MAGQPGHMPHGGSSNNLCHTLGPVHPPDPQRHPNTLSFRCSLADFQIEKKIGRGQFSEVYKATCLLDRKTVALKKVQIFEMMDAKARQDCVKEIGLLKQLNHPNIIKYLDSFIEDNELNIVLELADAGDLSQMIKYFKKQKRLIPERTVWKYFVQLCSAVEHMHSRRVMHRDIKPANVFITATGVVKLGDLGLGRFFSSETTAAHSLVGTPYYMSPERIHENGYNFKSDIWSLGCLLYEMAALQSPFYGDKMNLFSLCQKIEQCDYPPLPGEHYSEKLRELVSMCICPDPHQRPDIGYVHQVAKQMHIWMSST

[17] = molecular target: Serine/threonine-protein kinase Nek6 (Homo sapiens) (UniProt Q9HC98); details: at 1 µM
[18] = molecular target: Serine/threonine-protein kinase Nek7 (Homo sapiens) (UniProt Q8TDX7); details: at 0.1 µM
Sequence of Serine/threonine-protein kinase Nek7 (Homo sapiens) (Q8TDX7 whole entry, looked up): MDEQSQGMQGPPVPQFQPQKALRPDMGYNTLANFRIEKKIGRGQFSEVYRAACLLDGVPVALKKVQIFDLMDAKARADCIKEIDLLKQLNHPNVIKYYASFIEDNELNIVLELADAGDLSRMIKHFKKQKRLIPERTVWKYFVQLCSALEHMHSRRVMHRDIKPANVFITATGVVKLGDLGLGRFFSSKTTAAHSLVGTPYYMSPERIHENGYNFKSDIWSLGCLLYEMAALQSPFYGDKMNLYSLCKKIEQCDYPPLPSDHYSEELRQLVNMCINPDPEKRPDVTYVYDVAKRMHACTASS

[19] = molecular target: Serine/threonine-protein kinase Nek7 (Homo sapiens) (UniProt Q8TDX7); details: at 1 µM
[20] = molecular target: T7, Serine/threonine-protein kinase Nek9 (Homo sapiens) (UniProt Q8TD19); details: at 0.1 µM;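 note: reported value is the mean percent inhibition of NEK9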
T7 sequence (whole entry): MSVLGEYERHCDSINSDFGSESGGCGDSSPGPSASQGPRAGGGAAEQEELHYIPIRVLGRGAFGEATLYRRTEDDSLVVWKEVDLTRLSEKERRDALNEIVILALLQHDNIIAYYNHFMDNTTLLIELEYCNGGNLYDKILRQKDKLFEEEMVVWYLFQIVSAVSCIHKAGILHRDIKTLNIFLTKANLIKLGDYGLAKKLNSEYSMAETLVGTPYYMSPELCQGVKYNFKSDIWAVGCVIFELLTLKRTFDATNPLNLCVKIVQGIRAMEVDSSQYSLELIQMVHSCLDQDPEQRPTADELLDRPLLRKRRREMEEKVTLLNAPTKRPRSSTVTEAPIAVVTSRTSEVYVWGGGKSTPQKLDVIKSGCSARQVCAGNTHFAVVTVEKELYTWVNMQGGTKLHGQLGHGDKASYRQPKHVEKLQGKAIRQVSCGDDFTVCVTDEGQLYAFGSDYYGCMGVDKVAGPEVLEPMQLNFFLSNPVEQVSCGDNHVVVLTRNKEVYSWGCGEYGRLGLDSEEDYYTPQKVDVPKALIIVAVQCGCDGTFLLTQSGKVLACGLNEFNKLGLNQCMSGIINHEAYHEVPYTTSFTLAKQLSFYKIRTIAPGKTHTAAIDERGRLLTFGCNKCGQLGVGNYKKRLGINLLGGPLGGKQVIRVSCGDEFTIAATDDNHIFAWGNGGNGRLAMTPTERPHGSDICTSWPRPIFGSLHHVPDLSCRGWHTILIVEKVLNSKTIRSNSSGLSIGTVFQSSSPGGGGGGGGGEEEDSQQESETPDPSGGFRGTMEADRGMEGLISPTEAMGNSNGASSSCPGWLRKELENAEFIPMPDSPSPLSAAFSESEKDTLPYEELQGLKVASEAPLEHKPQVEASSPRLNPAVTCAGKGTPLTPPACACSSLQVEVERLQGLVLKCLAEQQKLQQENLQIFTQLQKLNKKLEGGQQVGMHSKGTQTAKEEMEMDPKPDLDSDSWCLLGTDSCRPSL

Sequence of Sphingosine kinase 1 (Homo sapiens) (Q9NYA1 whole entry): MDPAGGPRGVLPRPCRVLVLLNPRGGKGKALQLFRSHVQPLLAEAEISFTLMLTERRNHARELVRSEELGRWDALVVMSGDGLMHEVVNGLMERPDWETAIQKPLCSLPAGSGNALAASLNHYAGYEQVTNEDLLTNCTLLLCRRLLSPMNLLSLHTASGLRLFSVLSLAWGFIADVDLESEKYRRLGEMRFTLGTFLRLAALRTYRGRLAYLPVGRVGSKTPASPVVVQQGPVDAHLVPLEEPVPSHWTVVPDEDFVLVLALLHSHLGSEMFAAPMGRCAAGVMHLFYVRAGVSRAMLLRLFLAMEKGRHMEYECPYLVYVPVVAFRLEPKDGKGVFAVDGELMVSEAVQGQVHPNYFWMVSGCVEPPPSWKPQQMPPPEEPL

Structure (SMILES) | inhibition [1] | inhibition [2] | inhibition [3] | inhibition [4] | inhibition [5] | inhibition [6] | inhibition [7] | inhibition [8] | inhibition [9] | inhibition [10] | inhibition [11] | inhibition [12] | inhibition [13] | inhibition [14] | inhibition [15] | inhibition [16] | inhibition [17] | inhibition [18] | inhibition [19] | inhibition [20]
COc1ccc(-c2nn3ncccc3c2-c2ccnc(Nc3ccc(Cl)c(C(F)(F)F)c3)n2)cc1 | -2.15% | -0.61% | 0.61% | 2.8% | 8.2% | 5.34% | 3.48% | 5.25% | 8.22% | 4.71% | 5.7% | 1.43% | 2.51% | 2.35% | 1.82% | 3.06% | 2.55% | 3.34% | 3.28% | 6.79%
COC(=O)Nc1nc2cc(Oc3ccc(NC(=O)Nc4cccc(C(=O)O)c4)cc3)ccc2[nH]1 | -2.52% | 0.52% | -0.25% | 1.52% | 8.32% | 5.47% | -3.86% | 1.26% | 2.79% | 3.11% | 3.63% | 0.04% | 2.1% | -0.46% | -6.05% | -0.14% | -0.54% | -2.43% | -0.18% | 3.39%

— ChEMBL document CHEMBL1961873, “Compounds: GSK PKIS; Assays: Nanosyn kinase panel” (2012)
